Laboratory results: PubChem BioAssay (NCI)
This is part of a sample that, as a whole, favours compounds with a hit. Of some 83,000 tested, about 20% had one in any assay.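 Cells were grown in 96-well plates and exposed to the test compound at a single concentration for 48 hours; results are reported as percent growth, with values below 10 considered active.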 Active and inactive are the calls of the source.

These compounds were tested on MDA-MB-468 breast (assay: NCI-60 one-dose screen, 48 h (100 = growth as untreated, 0 = no growth, -100 = all killed)). Details: 10 µM unless noted.

Compound	growth
CCC(=O)NC(O)C(Cl)(Cl)C(C)Cl (stereo not given)	92.5% (inactive)
CC1CN(CC(O)c2ccc(Br)cc2)CCO1 (stereo not given)	115% (inactive)
O=[N+]([O-])c1ccc(-c2cc3c(Nc4ccc(OCc5cccc(Cl)c5)c(Cl)c4)ncnc3s2)cc1	56.2% (inactive)
CC(C)n1c(/C=C/[C@@H](O)C[C@@H](O)CC(=O)O)c(-c2ccc(F)cc2)c2ccccc21	81.7% (inactive)
COc1ccc(/C=C/c2nc(N3CCOCC3)c3nc(Cl)c(Cl)cc3n2)cc1OC	101% (inactive)
C1=CC(c2nn3c(-c4ccccc4)nnc3s2)=Cc2ccccc2O1	44.9% (inactive)
C=C1C(=O)O[C@H]2[C@H]1CC/C(COC(=O)NCCc1c[nH]c3ccccc13)=C\CC[C@@]1(C)O[C@@H]21	-6.71% (active)
O=C1N=C(c2c(-c3[nH]c(=O)c4ccc(Br)cc4c3O)c(O)c3ccccc3c2O)C(=O)c2cc(Br)ccc21	-11.5% (active)
C=CC(=O)Nc1cc2c(Nc3ccc(F)c(Cl)c3)ncnc2cc1C#CC(C)(C)N1CCN(C)CC1	-61.1% (active)
CCN1C(=O)/C(=c2\sc3n(c2=O)C2C(NN=3)N(CC)C(=S)N2CC)c2ccccc21 (stereo not given)	104% (inactive)
O=C(Nc1nc2cc(C(=O)N3CCN(C(c4ccccc4)c4ccccc4)CC3)ccc2o1)c1ccc(NC2CCCCC2)c([N+](=O)[O-])c1	75.2% (inactive)
O=C(CN1CCN(c2cc3c(cc2F)c(=O)c(C(=O)N/N=C/c2ccccc2O)cn3C2CC2)CC1)N/N=C\c1ccccc1O	-4.47% (active)
N/C(=N\O)c1ccncc1	121% (inactive)
CCOC(=O)C(=O)CC(=O)c1ccccc1	96.9% (inactive)
O=c1c2ccccc2oc2ccc(OCCCCCCN3CCCCCC3)cc12	20.2% (inactive)
CCCC1(CN2c3ccccc3Sc3ccc(Cl)cc32)CCN(CC)C1 (stereo not given)	-64.2% (active)
COc1ccc(CCN2CCCn3c2nc2ccccc2c3=O)cc1	-14% (active)
CCCC[N+](CCCC)=c1ccc2nc3c(C)cc(N(CC)CC)cc3sc-2c1	-45.9% (active)
CC1(C)OC2=C(CC1Br)C(=O)C(=O)c1ccccc12 (stereo not given)	-87.1% (active)
CCN(CC)CCCC(C)Nc1c(-c2ccccc2)cnc2cc(Cl)ccc12 (stereo not given)	44.4% (inactive)

Compound	growth
COc1ccc(C(O)(c2ccccc2)C(C(=O)O)c2ccccc2)cc1 (stereo not given)	110% (inactive)
O=c1cc(-c2ccccc2)oc2cc(OCc3cn(Cc4ccc(F)cc4)nn3)cc(OCc3cn(Cc4ccc(F)cc4)nn3)c12	38.7% (inactive)
CCOc1ccc(C(=O)Nc2ncc(Cc3ccc(F)cc3)s2)cc1	31.9% (inactive)
Cc1cccc(NCc2cn(-c3ccc(C(=O)O)cc3)nc2-c2ccc(C(=O)O)cc2)n1	101% (inactive)
C[C@H](CCCC(=O)NCC#CCN1CCN(C)CC1)[C@H]1CC[C@H]2[C@@H]3CC[C@@H]4CC(=O)CC[C@]4(C)[C@H]3CC[C@]12C	91% (inactive)
COc1cc(/C=N/NC(=O)c2ccc(-n3cc(-c4ccccc4)nn3)cc2)cc(OC)c1OC	31.6% (inactive)
CCc1cnn2c(NCc3ccc[n+]([O-])c3)cc(N3CCCC[C@H]3CCO)nc12	-56.3% (active)
O=c1cc(-c2ccccc2)nc2cc(-c3ccco3)[nH]n12	-1.48% (active)
CCOC(=O)c1sc(/N=C2\NC(=O)/C(=C/c3ccc(N4CCN(C)CC4)cc3)S2)nc1C	111% (inactive)
CC(Nc1ncnc2ccc(-c3cnc(N)nc3)cc12)c1ccccc1 (stereo not given)	-28.6% (active)
CCCCC(=O)OC1CCCCC1C (stereo not given)	86.6% (inactive)
COc1cc(C2CC(c3ccc(Cl)cc3)=NN2C=O)ccc1Oc1ccnc2cc(Cl)ccc12 (stereo not given)	39.7% (inactive)
COc1ccc(Oc2nc(NC3CCCC3)nc(Sc3ccc(OC)cc3)n2)cc1	93% (inactive)
COC(=O)c1c2c(c(C)[n+]([O-])c1C)C(=O)C(NCc1ccc(OC)cc1)=CC2=O	-6.29% (active)
O=c1cc(N2CCOCC2)oc2c(-c3ccc4c(c3)OCCO4)csc12	-4.24% (active)
Cc1ccc(NC(=O)c2cc(-c3nc4ccccc4s3)c(=O)n(NS(=O)(=O)c3ccc(Cl)cc3)c2N)cc1	109% (inactive)
O=C(CCCSc1nc(-c2ccccc2)cc(-c2ccccc2)n1)NO	-38% (active)
C#C[C@]1(O)CC[C@H]2[C@@H]3CC=C4c5sc(-c6ccc(C)cc6)nc5CC[C@]4(C)[C@H]3CC[C@@]21C	84.4% (inactive)
O=S(=O)(NCCNc1cc(-c2c(-c3cccc(O)c3)nc3sccn23)ccn1)c1ccc(Br)cc1	47.7% (inactive)
COc1ccc(C(=O)c2c(N)c(C#N)cn2-c2ccccc2OC)cc1	31% (inactive)
